Experimental data as given in PubChem BioAssay (NCI).
Compounds without any hit were thinned out: in the full panel of roughly 83,000, 20% have a hit.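 Single-concentration screen, 48 h exposure, 96-well plates. Endpoint: percent growth. Below 10 = active.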 Activity calls are given as the source filed them.

Tests used:
Test in all cases: NCI-60 one-dose screen, 48 h (100 = growth as untreated, 0 = no growth, -100 = all killed)
Settings in all cases: 10 µM
[1] = tested on: EKVX NSCLC
[2] = tested on: SN12C renal
[3] = tested on: UO-31 renal
[4] = tested on: TK-10 renal
[5] = tested on: ACHN renal
[6] = tested on: CAKI-1 renal
[7] = tested on: A498 renal
[8] = tested on: CCRF-CEM leukemia
[9] = tested on: MOLT-4 leukemia

Measured: growth

Cc1ccn2c(C(=O)c3ccccc3)cc(-c3cc(-c4ccc(N(C)C)cc4)c(C#N)c(N)n3)c2c1
inactive: [1] 88.6% | [2] 61.9% | [3] 65.4% | [4] 85.7% | [5] 31.2% | [6] 52.7% | [7] 111% | [8] 96.5% | [9] 82.9%

O=C(NO)c1ccc(Cn2ccc3c(Nc4ccccc4)ncnc32)cc1
inactive: [1] 23.6% | [2] 17.6% | [8] 18.2%
active: [3] 9.48% | [4] 2.65% | [5] 1.86% | [7] -14.2% | [9] 7.84%

Nc1nc(Nc2ccc(Cl)cc2)n(Cc2cccc(Br)c2)n1
active: [1] -4.06% | [2] -28.5% | [3] -7.87% | [5] 1.49% | [6] 3.07% | [7] -49% | [8] 4.65% | [9] 8.42%
